PD-1 reverse act = reversal of PD-1 mediated T-cell inhibition; 29,000 tested, under 10 active; primary human CD4 T cells, PD-L1 beads, CellTiter-Glo 96 h; activation, % (test concentration not listed); AID 2316; call rule not given here;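 further: 0% = median vehicle wells and 100% = positive control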
NOMO-1 viab = STK33 inhibitor candidate reducing NOMO-1 cell viability; NOMO-1 AML viability, CellTiter-Glo luminescence, 72 h; inhibition, % (no concentration beside the values); 7.5% of 37,000 active; AID 2330; in the data active means inhibition above about 80%
STK33 kin inh = human STK33 kinase inhibition | ADP-Glo luminescence, MBP substrate | inhibition, % at 12.5 µM | 0.44% of 27,000 active | AID 2322; in the data active means inhibition above about 20%
Target sequence (Q9BYT3 whole entry, looked up): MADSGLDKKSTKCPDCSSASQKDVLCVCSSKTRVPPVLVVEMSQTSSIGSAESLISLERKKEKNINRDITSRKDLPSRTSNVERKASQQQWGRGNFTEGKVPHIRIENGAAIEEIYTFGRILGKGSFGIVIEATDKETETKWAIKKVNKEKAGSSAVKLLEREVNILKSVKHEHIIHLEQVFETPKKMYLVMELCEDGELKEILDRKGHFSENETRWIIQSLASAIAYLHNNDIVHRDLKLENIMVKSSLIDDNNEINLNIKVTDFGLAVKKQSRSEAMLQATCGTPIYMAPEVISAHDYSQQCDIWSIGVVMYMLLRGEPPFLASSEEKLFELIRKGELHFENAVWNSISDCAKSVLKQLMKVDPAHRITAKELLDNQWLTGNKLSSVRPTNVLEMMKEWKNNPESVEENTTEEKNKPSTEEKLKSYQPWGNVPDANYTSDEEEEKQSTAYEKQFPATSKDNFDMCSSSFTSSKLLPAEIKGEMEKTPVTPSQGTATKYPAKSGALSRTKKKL
* = called active by the depositor; ? = inconclusive; . = no result given. This excerpt belongs to a sample that is enriched for hits.

SMILES	PD-1 reverse act	NOMO-1 viab	STK33 kin inh
COc1ccc(NC(=O)CSc2ncnc3sc4c(c23)CCC(C)C4)c([N+](=O)[O-])c1 (stereo not given)	-0.2	4.8	-0.1
C[C@@H]1CN([C@H](C)CO)C(=O)Cc2cc(NC(=O)Nc3ccc(C(F)(F)F)cc3)ccc2O[C@@H]1CN(C)Cc1ccc(Cl)c(Cl)c1	.	79.3	0.9
COc1ccc(S(=O)(=O)N(C)C[C@@H]2Oc3ccc(NC(=O)Nc4ccc(F)cc4)cc3CC(=O)N([C@H](C)CO)C[C@@H]2C)cc1	.	32.6	2.1
COCC(=O)Nc1cc(Sc2ccccc2)ccc1N=C(NC(C)=O)NC(C)=O	0.5	49.4	1.0
O=C1O[C@@H](c2ccccc2)[C@@H](c2ccccc2)N2[C@@H](c3ccccc3OCCO)[C@]3(C(=O)Nc4ccc(C#CC5(O)CCCCCC5)cc43)[C@@H](C(=O)O)[C@H]12	.	.	7.6
C[C@@H]1CN([C@@H](C)CO)C(=O)Cc2cc(NS(=O)(=O)c3ccccc3)ccc2O[C@@H]1CN(C)Cc1ccccc1	-1.2	15.4	0.3
CS(=O)(=O)N(CC(=O)Nc1cccc(Cl)c1Cl)c1cccc(F)c1	0.7	39.7	-4.1
O=C(c1ccccc1C(=O)N1CCCCC1)N1CCCCC1	-0.1	-3.0	.
COC(=O)c1c(NC(=S)Nc2cccc(NC(C)=O)c2)sc(C)c1C	.	.	3.6
Cc1ccc(S(=O)(=O)N(C)C[C@@H]2Oc3ccc(NC(=O)Nc4ccc(F)cc4)cc3CC(=O)N([C@H](C)CO)C[C@@H]2C)cc1	-0.7	126.7*	-6.4
C=C1C(=O)O[C@@H]2/C=C(/CO)CC/C=C(/C)C[C@H](OC(=O)C(C)CO)[C@@H]12 (stereo not given in full)	-1.5	118.1*	2.1
Cc1ccc(S(=O)(=O)N(C)C[C@@H]2Oc3ccc(NC(=O)Nc4ccccc4)cc3CC(=O)N([C@H](C)CO)C[C@@H]2C)cc1	.	99.7*	.
O=C(CC1(O)C(=O)Nc2ccc(I)cc21)c1ccccn1 (stereo not given)	.	89.9*	-1.2
Cc1ccc2nc(S/C=C/C(=O)c3ccccc3)[nH]c2c1	-32.7	122.8*	?
COc1ccc(NC(=O)Nc2ccc3c(c2)C(=O)N([C@@H](C)CO)C[C@H](C)[C@H](CN(C)Cc2ccc(Cl)c(Cl)c2)O3)cc1	-0.5	104.2*	-1.6
CC(C)CNP(=O)(OC1CC(C)CCC1C(C)C)c1ccccc1 (stereo not given)	0.3	31.2	.
Cc1c(C(N)=O)nnc2cc(-c3ccccc3)nn12	2.2	27.8	.
C[C@@H]1CN([C@H](C)CO)C(=O)c2cccc(NC(=O)c3nc4ccccc4s3)c2O[C@@H]1CN(C)Cc1ccccc1	.	54.8	.
O=C(COc1ccc(Cl)cc1)Nc1ccc2nn(-c3ccc(F)cc3)nc2c1	-0.3	12.8	4.4
NC(N)=NS(=O)(=O)c1ccc(N=Cc2ccccc2O)cc1	3.6	4.8	-2.6
Cc1cc(-c2ccccc2)nc2c1/C(=N\O)CC(C)(C)C2	-3.4	101.0*	.
CC(Oc1cccc(Cl)c1)C(=O)Nc1ccccc1C(=O)O (stereo not given)	1.9	0.3	-1.6
C[C@@H]1CN([C@H](C)CO)C(=O)Cc2cc(NC(=O)Nc3ccc(C(F)(F)F)cc3)ccc2O[C@H]1CN(C)Cc1ccc(Cl)c(Cl)c1	1.1	31.1	-2.5
CSc1cccc(NC(=O)CN(c2ccc(F)c(Cl)c2)S(C)(=O)=O)c1	-0.8	-7.8	-2.7
COC(=O)c1c(NC(=O)CC2Sc3ccccc3NC2=O)sc2c1CCC(C)C2 (stereo not given)	0.9	16.7	0.9
SMILES	PD-1 reverse act	NOMO-1 viab	STK33 kin inh
Cc1ccc(Nc2nc(N)nc(CN3CCN(C(c4ccccc4)c4ccccc4)CC3)n2)cc1	-9.2	89.4*	6.2
C[C@@H]1CN([C@H](C)CO)C(=O)Cc2cc(NC(=O)CCCCCC(=O)Nc3ccccc3N)ccc2O[C@@H]1CN(C)Cc1ccncc1	0.3	24.2	.
C[C@@H]1CN([C@@H](C)CO)C(=O)c2cc(NC(=O)Nc3cccc4ccccc34)ccc2O[C@H]1CN(C)Cc1ccc2c(c1)OCO2	0.6	28.3	-1.1
CC(C)(C)c1ccc(OCC(N)=NC(=O)c2ccc(OC(F)(F)F)cc2)cc1	-0.7	135.5*	.
O=C(COC(=O)c1ccc(Cl)cc1NC(=O)c1ccc(Cl)cc1)c1ccccc1	0.6	27.8	.
C[C@H]1CN([C@@H](C)CO)C(=O)Cc2cc(NS(=O)(=O)c3ccc(Cl)cc3)ccc2O[C@H]1CN(C)Cc1ccc(Oc2ccccc2)cc1	.	77.7	-4.8
Cc1cc(N(CC(=O)NC2CCCCCC2)S(C)(=O)=O)ccc1Br	-1.0	32.0	-2.0
O=C(CN1CC(=O)Oc2ccccc21)OCC(=O)c1ccccc1	-1.0	102.7*	.
C[C@@H]1CN([C@@H](C)CO)C(=O)c2cccc(NC(=O)c3nc4ccccc4s3)c2O[C@H]1CN(C)Cc1ccc(Cl)c(Cl)c1	-1.4	48.8	.
O=C(Nc1sc2c(c1C(=O)NCc1ccco1)CCCC2)c1ccc([N+](=O)[O-])cc1	0.8	14.8	1.2
Cc1c(C(=O)Nc2cnccn2)oc2ccccc12	-1.1	112.3*	-1.7
C[C@@H]1CN([C@@H](C)CO)C(=O)Cc2cc(NC(=O)Nc3cccc4ccccc34)ccc2O[C@@H]1CN(C)Cc1ccncc1	-5.0	82.0*	-0.4
C=C1C(=O)O[C@@H]2[C@H]3O[C@]3(C)CCC=C(C)CC[C@@H]12	-58.7	141.0*	0.7
CC(C)N1CC=C2C(C1)C(c1ccccc1)C(C#N)=C(N)C2(C#N)C#N (stereo not given)	-0.2	46.9	.
CSc1nsc(SCC(=O)c2ccc([N+](=O)[O-])cc2)n1	-5.9	18.8	1.6
CC(C)N(Cc1nc(-c2ccc(Cl)cc2)no1)S(=O)(=O)c1ccc(F)cc1	.	61.0	2.6
COC(=O)c1cc2cc(O)c(-c3c(O)cc4cc(C(=O)OC)oc(=O)c4c3O)c(O)c2c(=O)o1	1.8	38.9	6.0
C=C1[C@]2(C)C[C@@H]3C(=C)[C@@]4(C=CC(=O)OC4(C)C)CC[C@@]3(C)[C@]13C(=O)O[C@H](C)[C@]3(O)C2=O	-0.7	24.6	-5.4
COc1ccc(CC(=O)NN2C(=O)CSCC2=O)cc1OC	0.8	2.7	.
C[C@H](CO)N1C[C@H](C)[C@H](CN(C)S(=O)(=O)c2ccc(Cl)cc2)Oc2c(NC(=O)Nc3ccc4c(c3)OCO4)cccc2C1=O	-0.4	2.7	.
O=C(NCCc1c[nH]c2ccccc12)Nc1ccc(Cl)c(Cl)c1	.	26.8	3.4
Cc1nc(-c2cc(C#N)c(SCCNS(=O)(=O)c3ccc(C(C)(C)C)cc3)nc2C)cs1	0.5	52.1	.
COc1ccc(Cl)cc1Nc1nc(N)nc(-c2oc3ccccc3c2C)n1	0.0	11.8	4.6
O=S(=O)(Cc1ccc(Cl)cc1)NCc1ccccn1	.	11.1	1.4
COc1ccc(NC(=O)Nc2ccc3c(c2)C(=O)N([C@H](C)CO)C[C@@H](C)[C@@H](CN(C)Cc2ccc(Cl)c(Cl)c2)O3)cc1	0.7	98.3*	.
O=C(CN1CCOCC1)Nc1ccccc1[N+](=O)[O-]	.	-3.5	-3.0
